# High-throughput results: PubChem, National Center for Advancing Translational Sciences (NCATS)
# Hits are enriched below; roughly 3.3% of the tested compounds scored in any of these assays.
# DNA Pol III inh: inhibitors of bacterial DNA polymerase III holoenzyme; reconstituted DNA polymerase III holoenzyme replication, biochemical; Potency, µM (top dose mostly 57.1 µM), inactives show top-dose activity change, negative = inhibition; 71,000 tested, 0.25% active; also: potency is read from the fitted curve at half-maximal effect; % is scaled to controls: 0 for no effect and ±100 for the full control effect
#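 Reconstituted *E. coli* holoenzyme (0.35 nM Pol III, 1 nM beta, 154 nM SSB, 2 nM primase) was preincubated with compound for 15 min at RT. Synthesis on 1.4 nM ssM13Gori ran 35 min, then was stopped with PicoGreen/EDTA and read as dsDNA fluorescence.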
# 15-hLO inh: inhibitors of human 15-lipoxygenase (ALOX15); P16050; purified 15hLO-1, xylenol orange hydroperoxide absorbance; Potency, µM (highest dose often 57.1 µM), without a hit: top-dose activity change, negative = inhibition, usual class: inhibitors; 74,000 tested, 1.4% active; also: potency is read from the fitted curve at half-maximal effect; % is scaled to controls: 0 for no effect and ±100 for the full control effect; nearly all actives have a fitted effect of over 55% in size
#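 Inhibition is scored from a chromogenic endpoint. After 15 min enzyme-compound contact, arachidonic acid (50 uM final) reacts 6 min with 40 nM 15hLO-1 at room temperature, then Fe-XO reagent is added for 30 min and absorbance ratio recorded.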
# Tau filament bind: binds recombinant human tau filaments. AID 596. P10636. recombinant tau filaments, thioflavin S fluorescence, 15 h; filaments grown with octadecylsulfate alongside compound. Potency, µM (doses to about 57.1 µM), for the others: at the top dose activity change, negative = inhibition. 71,000 tested, 2% active;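 also: potency is read from the fitted curve at half-maximal effect; % is scaled to controls: 0 for no effect and ±100 for the full control effect; actives lower thioflavin S fluorescence by blocking filaments or displacing dye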
# Target sequence (P10636 whole entry, looked up): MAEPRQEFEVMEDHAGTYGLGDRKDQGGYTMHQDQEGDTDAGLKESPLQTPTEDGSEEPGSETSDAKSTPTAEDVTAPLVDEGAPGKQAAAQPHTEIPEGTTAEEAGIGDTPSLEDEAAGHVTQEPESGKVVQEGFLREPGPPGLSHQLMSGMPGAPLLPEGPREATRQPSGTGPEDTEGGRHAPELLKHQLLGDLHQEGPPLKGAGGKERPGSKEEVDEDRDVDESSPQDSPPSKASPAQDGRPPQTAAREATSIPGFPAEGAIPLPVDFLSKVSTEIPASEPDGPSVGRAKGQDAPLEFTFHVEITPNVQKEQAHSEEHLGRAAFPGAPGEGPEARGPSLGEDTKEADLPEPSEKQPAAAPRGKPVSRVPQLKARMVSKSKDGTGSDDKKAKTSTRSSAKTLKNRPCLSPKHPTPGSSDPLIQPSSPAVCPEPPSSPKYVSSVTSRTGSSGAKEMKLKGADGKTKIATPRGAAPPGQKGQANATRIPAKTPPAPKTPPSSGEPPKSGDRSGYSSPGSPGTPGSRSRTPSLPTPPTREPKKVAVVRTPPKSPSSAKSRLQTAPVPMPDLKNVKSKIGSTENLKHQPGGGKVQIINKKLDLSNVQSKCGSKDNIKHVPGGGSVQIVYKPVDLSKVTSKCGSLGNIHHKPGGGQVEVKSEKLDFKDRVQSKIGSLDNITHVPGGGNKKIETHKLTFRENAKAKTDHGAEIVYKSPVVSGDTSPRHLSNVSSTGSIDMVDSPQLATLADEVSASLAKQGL
#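 Read-out: ThS fluorescence, 450 nm excitation/510 nm emission; lower signal marks blocked filament formation or displaced dye. Tau at 1 uM with 30 uM ODS, 10 uM ThS, 5 mM DTT, 100 mM NaCl, 10 mM HEPES pH 7.4; 15 h, 37 C.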
# Hsp90 Hop PPI: changes Hsp90-Hop TPR2A binding signal, up or down. Potency, µM (series often up to 57 µM), for the others: at the highest dose activity change, negative = inhibition. AlphaScreen TPR2A-His6 binding biotin-Hsp90 C-terminal peptide. 71,000 tested, 0.44% active; active = well fitted curve in either direction with a large enough effect; inconclusive = small, poorly fitted or top-dose-only effect, or another doubt; also: potency is read from the fitted curve at half-maximal effect; % is scaled to controls: 0 for no effect and ±100 for the full control effect
# TsaE inh: inhibitors of E. coli YjeE (TsaE) | P0AF67 | purified YjeE enzyme, qHTS inhibition assay | Potency, µM | 71,000 tested, 0.05% active
#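 Fluorescence polarization of a BODIPY Texas Red–ADP probe (2 uM) bound to purified YjeE (10 uM) was read after 15 min room-temperature incubation with compounds. Loss of polarization marks inhibitors; ADP serves as titrated control.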
# * marks the source's active call; other numbers are inactive results; i = inactive; ? = inconclusive; . = not tested or not shown; ! = repeats disagree; [ ] = another dose, or the depositor's remark. Unless noted, calls follow the shape of the dose curve; as a rule, active = well fitted curve in the direction sought with a large enough effect; inconclusive = small, poorly fitted or top-dose-only effect, or another doubt; inactive = no such curve, though single readings can be large; an effect the other way counts as inactive or inconclusive.
SMILES,DNA Pol III inh,15-hLO inh,Tau filament bind,Hsp90 Hop PPI,TsaE inh
Cc1nnc(C)n1N1C(=O)c2cccc3cccc(c23)C1=O,.,-24%,.,.,.
CC(=O)n1c(COS(C)(=O)=O)nc2ccccc21,14%[11.4 µM],3%[11.4 µM],8%[11.4 µM],-6%[11 µM],i
COc1cc(C2Nc3cccc4cccc(c34)N2)ccc1OC(C)=O,-10%,-1%,-16%,-3%,i
COc1ccc(-n2c(=O)c(-c3ccccc3)nc3cnc(N4CCOCC4)nc32)cc1,-10%,-11%,3%,6%,i
c1ccc(-c2ccccn2)nc1,-8%,9%,-5%,13µM*,i
COC(=O)Nc1ccc(C)cc1NC(=O)OC,-4%,3%,-9%,1%,i
Cc1ccc2c(c1C)NC(C(=O)O)C1CC=CC21 (stereo not drawn),25µM*,?,3.2µM*,-14%,i
CSc1nc(N)c2ncn([C@@H]3O[C@@H](COP(=O)(O)OP(=O)(O)O)[C@@H](O)[C@H]3O)c2n1,-2%,4%,3%,-7%,?
COc1ccc2cc(C(=O)NCc3ccco3)c(=O)oc2c1,0%,1%,-6%,-1%,i
Cc1ccc(-c2cc(-c3ccc4c(c3)OCO4)c(C#N)c(N)n2)o1,-6%,10µM*,13µM*,-16%,i
CCOC(=O)CSC1=C(C#N)C(c2ccc(F)cc2)C(C(C)=O)=C(C)N1 (stereo not drawn),2%,-9%,12%,4%,i
COc1cccc(-c2ccc3ncnc(N(C)Cc4ccco4)c3c2)c1,-7%,-22%,-1%,-20%,i
N[C@H](CCC(=O)NCS(=O)(=O)O)C(=O)O,-1%,12%,10%,-7%,i
Cc1ccc2oc(-c3ccccc3)cc(=O)c2c1,.,7%[25.6 µM],.,.,.
O=C(Cc1coc2cc3c(cc12)CCC3)OCc1cc(=O)n2c(n1)sc1ccccc12,-20%,20µM*,71%,-10%,i
CN(C)c1ncc2nc(-c3cc(F)cc(F)c3)c(=O)n(Cc3cccs3)c2n1,-2%,7.9µM*,-4%,0%,i
O=C(NC1CCCC1)c1ccc2nc(-c3ccco3)c(-c3ccco3)nc2c1,-22%,10µM*,-19%,-24%,i
CC(C)N=C(N)/N=C(\N)Nc1ccc(Cl)cc1,0%[25.6 µM],4%[25.6 µM],?,-1%[26 µM],i
Nc1cc(C(=O)O)ccc1Nc1ccccc1,4%[11.4 µM],-9%[11.4 µM],-16%[11.4 µM],-9%[11 µM],i
CCOc1nc(OCC)nc(N2CCC(C)CC2)n1,-3%,5%,-1%,0%,i
CCn1c(N)c(C(=O)NCC2CCCO2)sc1=S (stereo not drawn),-2%,10µM*,7%,0%,i
C[C@H](O)[C@H](O)[C@@H](O)c1cnc2nc(N)[nH]c(=O)c2n1,-2%,.,17%,-1%,i
CCOC(=O)N1CCC(n2c(SCC(=O)NCc3ccccc3)nc3ccccc3c2=O)CC1,6%,-2%,9%,-2%,i
O=C1Nc2ccc(S(=O)(=O)N3CCCCCC3)c3cccc1c23,-3%,16µM*,25µM*,7%,i
Cc1cc(-c2csc(NC(=O)c3ccc(=O)n(C)n3)n2)c(C)n1CC1CCCO1 (stereo not drawn),-6%,?,7.9µM*,-9%,i
SMILES,DNA Pol III inh,15-hLO inh,Tau filament bind,Hsp90 Hop PPI,TsaE inh
O=C1N=c2ccccc2=C1c1sc(=S)n(CC2CCCO2)c1O (stereo not drawn),-9%,-5%,-11%,-3%,i
COc1ccc(-c2nc3cnc(N4CCNCC4)nc3n(Cc3cccs3)c2=O)cc1,-30%,-18%,162%,27%,i
COc1ccccc1-c1cncnc1Nc1ccccc1,-7%,25µM*,-5%,-3%,i
Cc1nc(N2CCOCC2)c2nc(-c3ccccc3)n(CCCN3CCOCC3)c2n1,-3%,-9%,18%,-3%,i
COc1ccc(C2CC(=O)N3CN(c4ccc(C)c(Cl)c4)CSC3=C2C#N)cc1OC (stereo not drawn),-4%,3.2µM*,-14%,-7%,i
CC(C)(C(=O)O)c1ccc(C(O)CCCN2CCC(C(O)(c3ccccc3)c3ccccc3)CC2)cc1 (stereo not drawn),.,20µM*!,.,.,.
Cc1ccc(C2NC(=O)c3c(sc4c3CCN(C)C4)N2)s1 (stereo not drawn),4%,?,i,-11%,i
CC(C)Nc1nc(C#N)nc(NC(C)C)n1,-4%,-5%,13µM*,?,i
CC(=O)[C@@H]1[C@H]2[C@H](C(=O)[C@H]3OC[C@@H]2O3)[C@H]2C=Cc3ccccc3N21,.,-14%[25.6 µM],.,.,.
Oc1cccc(O)c1O,7.9µM*,13µM*,-4%,-9%,i
CCOC(=O)C1=C(C)OC(N)=C(C#N)C1c1ccc(OC)c(C)c1OC (stereo not drawn),-3%,0%,11%,-1%,i
O=C=Nc1ccc(Cc2ccc(N=C=O)cc2)cc1,4%,-10%,76%,-20%,i
CCOC(=O)C1CCN(C(=O)Nc2ccc3c(c2)nc(C)n3C)CC1,-7%,2%,2%,0%,i
COc1cccc(CC(NC(C)=O)C(=O)NC2CCN(c3nc(C)cc(C)c3C#N)CC2)c1 (stereo not drawn),-2%,2%,12%,-4%,i
Cc1ccc(-n2c(SCn3nnc4ccccc4c3=O)nnc2-c2cccnc2)c(C)c1,-2%,-14%,16µM*,-12%,i
COC(=O)[C@H](CCSC)NC(=O)C/C=C\[C@@H](C)CO,.,6%[11.4 µM],.,.,.
Cc1noc(C)c1COC(=O)CCN1c2ccccc2Sc2ccccc21,0%,-14%,20µM*,15%,i
CN(C)c1ncc2nc(-c3ccc(F)cc3)c(=O)n(Cc3cccs3)c2n1,-8%,-12%,-1%,-6%,i
C=C1CC[C@@H]2O[C@]2(C)CC[C@@H]2[C@H]1CC2(C)C,0%,.,-19%,-5%,i
CCOC(=O)N1CCC(n2c(SCC(=O)NCCC3=CCCCC3)nc3ccccc3c2=O)CC1,4%,16µM*,-8%,-1%,i
OCCN1CCN(c2nc(N3CCCCC3)nc(N3CCCCC3)n2)CC1,-13%[11.4 µM],0%[11.4 µM],4µM*,-6%[11 µM],i
NCCC[C@@H](CC(=O)N[C@@H]1CCNC[C@H]1C(=O)N[C@H](CC(=O)N[C@@H](CCC(=O)O)CC(=O)O)Cc1ccccc1)NC(=O)C[C@H](CO)NC(=O)[C@@H]1CNCC[C@H]1N,-8%,.,-29%,32µM*,i
O=C(O)[C@@H](O)[C@@H](O)[C@@H](O)[C@@H](O)c1nc2ccccc2s1,-7%[11.4 µM],-9%[11.4 µM],-3%[11.4 µM],-6%[11 µM],i
Cc1nc2cc(NC(=O)Nc3ccc(N4CCOCC4)cc3)ccc2n1C,-5%,3%,25µM*,-11%,i
CCCn1c(-c2ccc(F)cc2)nc2c(N3CCN(C)CC3)nc(C)nc21,-5%,20µM*,24%,-6%,i
CCOC(=O)C1=C(CSc2nc(C)ccc2C#N)OC(N)=C(C#N)C1c1cccc(OC)c1OC (stereo not drawn),-5%,20µM*,0%,-6%,i
Cc1ccc(C(=O)CSC2=NC(N)=C(C#N)C3(CCCCC3)C2C(N)=O)cc1 (stereo not drawn),-1%[11.4 µM],?,3.2µM*,-16%[11 µM],i
C=CCSC1=N/C(=C\C=C\c2ccco2)C(=O)S1,?,20µM*,10µM*,?,i
COc1ccc(Oc2ncc3nc(-c4cn(C)c5ccccc45)c(=O)n(CCC#N)c3n2)cc1,8%,7%,249%,5µM*,i
